“And” between values parts separate entries of the source, which are not always exact repeats. Equal values may be shown once. Results filed as inconclusive are left out. More than one record can exist for a structure, and the calls need not agree. The source made the active and inactive calls. Rule for the calls: active = hit-call score of the fitted dose curve at least 0.9, where 1 is the maximum; inconclusive = response in the unintended direction; inactive = score below 0.9.

The nature of assay [1]: ATG_XTT_Cytotoxicity: Cytotoxicity Assessment in the Attagene TRANS-FACTORIAL HepG2 Assay (AID 2283584).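 For AC50: XTT signal for cell number as viability in transfected HepG2 cells; cells exposed to compound for 24 h before reading; active means loss of viability signal versus DMSO baseline.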 The method, boiled down: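 Transfect HepG2 with GAL4-UAS reporter units, dose compound, incubate 24 h, then measure viable cell number by XTT. Fit concentration response against DMSO baseline.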
A short description of assay [2]: TOX21_p53_BLA_p2_viability: Viability Assessment in the Tox21 HCT-116 p53 Agonism Beta-lactamase Assay, Phase 2 (AID 2283591).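 Note: compound exposure lasted 16 h at 37 °C; actives lower the ATP signal meaning cytotoxicity.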 In short, it runs like this:
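HCT-116 p53-bla cells (4000/well) rested 5 h at 37C, then received compounds in DMSO (217-fold dilution) for 16 h at 37C, 5% CO2. After the CCF4 read, CellTiter-Glo was added; ATP luminescence was read after 30 min at room temperature.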

For the compound `COc1cccc(OC)c1`, the compound was classed as inactive in assay [1] and in assay [2].
For the compound `NC(=O)NC1NC(=O)NC1=O` (configuration not stated), the compound was classed as inactive in assay [1] and in assay [2].
For `CCCCCCCCC`, the outcome in assay [1] and in assay [2] was inactive.
On to `COCCCOc1ccnc(CS(=O)c2nc3ccccc3[nH]2)c1C` (configuration not stated), for which the outcome in assay [1] and in assay [2] was inactive.
For the compound `CCCCOCCOCCSC#N`, the outcome in assay [1] and in assay [2] was inactive.
On to `CCCCC(CC)COCCC#N` (configuration not stated), for which the compound was called inactive in assay [1] and in assay [2].
Turning to `O=C(O)c1ccc(C(=O)O)cc1`, the call in assay [1] and in assay [2] was inactive.
On to `CCN(CC)c1ccc2c(-c3ccccc3C(=O)O)c3ccc(=[N+](CC)CC)cc-3oc2c1`, for which the call in assay [1] and in assay [2] was inactive.
For `CC(C)(C)c1cc(CCC(=O)NN)cc(C(C)(C)C)c1O`, the result in assay [1] and in assay [2] was inactive.
In the case of `CC1(CO)CN(c2ccccc2)NC1=O` (configuration not stated), the outcome in assay [1] and in assay [2] was inactive.
Regarding `C=C(C)[C@@H]1CC[C@@H](C)C[C@@H]1O`, the outcome in assay [1] and in assay [2] was inactive.
Regarding `C[Si](O[Si](C)(C)C)O[Si](C)(C)C`, the result in assay [1] and in assay [2] was inactive.
For the compound `CC(=O)OCc1ccc2c(c1)OCO2`, the call in assay [1] and in assay [2] was inactive.
As for `COCCOCCOCCOCCOCCO`, the outcome in assay [1] and in assay [2] was inactive.
As to `CSc1nc(NC2CC2)nc(NC(C)(C)C)n1`, the compound was classed as inactive in assay [1] and in assay [2].
Usually AC50 stands for the concentration at which the activity in the assay is half-maximal. For the compound `C#C[C@]1(O)CC[C@H]2[C@@H]3CCC4=Cc5oncc5C[C@]4(C)[C@H]3CC[C@@]21C`, the AC50 in assay [1] is 151 µM (active). Also, the compound was called inactive in assay [2].
Turning to `CNC(=O)Oc1ccc2c(c1)[C@]1(C)CCN(C)[C@@H]1N2C`, the compound was classed as inactive in assay [1] and in assay [2].
`N#Cc1ccccc1`: the call in assay [1] and in assay [2] was inactive.
Take `CCCCNC(=O)NS(=O)(=O)c1ccc(N)cc1`: the compound was called inactive in assay [1] and in assay [2].
On to `CCC(=O)OCCC(C)CCC=C(C)C` (configuration not stated), for which the compound was called inactive in assay [1] and in assay [2].
For the compound `OCCOCCOCCOCCO`, the result in assay [1] and in assay [2] was inactive.
As to `O=C1CCc2ccccc2O1`, the call in assay [1] and in assay [2] was inactive.
Consider `C=C(C)C(=O)O`, for which the compound was called inactive in assay [1] and in assay [2].
As for `Cc1ccc(O)c(C(C)(C)C)c1`, the compound was classed as inactive in assay [1]. In assay [2], the AC50 was 44.8 µM (active) and the compound was classed as inactive.
Turning to `O=c1[nH]nnc2ccccc12`, the result in assay [1] and in assay [2] was inactive.
Consider `CC1=CCC(O)(C(C)C)CC1` (configuration not stated), for which the compound was classed as inactive in assay [1] and in assay [2].
Consider `O=[N+]([O-])c1cc(C(F)(F)F)ccc1Cl`, for which the compound was called inactive in assay [1] and in assay [2].
Consider `CC(C)=CCC[C@](C)(O)[C@@H]1CC=C(C)CC1`, for which the result in assay [2] was inactive.
Same read-out and setting: to `CC1CC(OC(=O)c2ccccc2O)CC(C)(C)C1` (configuration not stated) belongs “inactive”.
As to `CC(C)CCCCCCCOC(=O)c1ccc(C(=O)OCCCCCCCC(C)C)c(C(=O)OCCCCCCCC(C)C)c1`, the result in assay [1] and in assay [2] was inactive.
For `CC(=O)Nc1ccc(CC(=O)O)cc1`, in assay [2], the outcome was inactive.
As for `O=C1c2ccccc2C(=O)N1SC1CCCCC1`, in assay [1], the result was inactive. In assay [2], the AC50 is 61.2 µM (active) and the compound was called inactive.
In the case of `COC(=O)Cc1cccc2ccccc12`, the compound was classed as inactive in assay [1] and in assay [2].
For the compound `O=S(=O)(O)c1ccc(O)c2ncccc12`, the result in assay [1] and in assay [2] was inactive.
In the case of `CCCC/C=C\CCCCCCCCCC=O`, the compound was called inactive in assay [2].
On to `O=C=NC1CCC(CC2CCC(N=C=O)CC2)CC1` (configuration not stated), for which the compound was called inactive in assay [1] and in assay [2].
`C=C(C)C(=O)Nc1ccc(Cl)c(Cl)c1`: the compound was called inactive in assay [1] and in assay [2].
Take `COC(=O)OC`: the result in assay [1] and in assay [2] was inactive.
`CN(C)C(=N)N=C(N)N`: the result in assay [2] was inactive.
In the case of `CCCc1c(OCCCOc2ccc(OCC(=O)O)cc2)ccc(C(C)=O)c1O`, the compound was called inactive in assay [1]. The AC50 in assay [2] is 57 µM (active).
`CCCCCCCCCCCCCOS(=O)(=O)O`: the AC50 in assay [2] is 82.4 µM (active).
On to `C=CC(=O)OCC(O)COc1ccccc1` (configuration not stated), for which the outcome in assay [1] was inactive. Moreover, the AC50 in assay [2] is 45.5 µM (active).
As for `Clc1nc(C(Cl)(Cl)Cl)c(Cl)c(Cl)c1Cl`, the outcome in assay [1] and in assay [2] was inactive.
`Cc1ccc(S)cc1`: in assay [2], the outcome was inactive.
Regarding `O=C(O)CN(CCN(CC(=O)O)CC(=O)O)CCN(CC(=O)O)CC(=O)O`, the result in assay [1] and in assay [2] was inactive.
Regarding `CC1(C)[C@H]2CC[C@]1(C)[C@H](O)C2`, the outcome in assay [2] was inactive.
As for `CNCCCC12CCC(c3ccccc31)c1ccccc12`, in assay [1], the compound was called inactive. In assay [2], the AC50 was 64.5 µM (active) and the compound was classed as inactive.
As to `CCC(C(=O)NC(N)=O)c1ccccc1` (configuration not stated), the compound was classed as inactive in assay [2].
With `O=C(O)Cc1cccc2ccccc12`, the compound was called inactive in assay [1] and in assay [2].
`CN(C)CCCN`: the call in assay [2] was inactive.
For `O=C(O)c1cccc([N+](=O)[O-])c1`, the compound was classed as inactive in assay [1] and in assay [2].
Consider `NC(N)=NC(=O)c1nc(Cl)c(N)nc1N`, for which the compound was classed as inactive in assay [1] and in assay [2].
Consider `CCCCCCCCCCCCN`, for which the AC50 in assay [1] was 68.9 µM (active) and 58.2 µM (active). For the same compound, in assay [2], the AC50 is 51.6 µM (active) and the compound was called inactive.
Regarding `Cc1ccc(C(=O)c2cc(O)c(O)c([N+](=O)[O-])c2)cc1`, the result in assay [1] and in assay [2] was inactive. Besides, the AC50 in assay [2] is 53.8 µM (active).
In the case of `CC(C)=CCCC(C)=CCCC(C)=CCO`, the compound was classed as inactive in assay [2].
With `c1ccc(CCCc2ccccn2)cc1`, the compound was classed as inactive in assay [1] and in assay [2].
In the case of `OC1OC[C@@H](O)[C@H](O)[C@H]1O` (some centres not stated), in assay [2], the outcome was inactive.
Turning to `CCCCC/C=C/C=C/C=O`, the compound was classed as inactive in assay [1]. In assay [2], the AC50 was 62.9 µM (active) and the compound was classed as inactive.
For the compound `CC(=O)OCCOC(C)=O`, the outcome in assay [1] and in assay [2] was inactive.

These data come from PubChem BioAssay (EPA / NIEHS).
